Source: PubChem
USP1 inh – Inhibitors of USP1/UAF1: Primary Screen; recombinant USP1/UAF1, Ub-Rhodamine cleavage fluorescence; Potency, µM (doses to about 57.1 µM), without a hit: at the top dose activity change, negative = inhibition, hits mostly inhibitors; 390,000 tested, 0.23% active; note: % is set by controls: 0 for no effect and ±100 for the full control effect; nearly all actives have a fitted effect of over 60% in size
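USP1/UAF1 complex at 1 nM was preincubated with compound for 15 min at room temperature, then Ub-Rho substrate (150nM final) was added. Fluorescence (480/540 nm) was read kinetically, 6 reads every 60 seconds.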
EPAC1 antag – qHTS for Antagonist of cAMP-regulated guanine nucleotide exchange factor 3 (EPAC1): primary screen. Potency, µM (highest dose often 115 µM), for inactives: at the top dose activity change, negative = inhibition, usual class: inhibitors. EPAC1 GEF assay, Rap1b-BODIPY-GDP exchange fluorescence. 360,000 tested, 0.14% active;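 note: plate controls were vehicle for no effect and positive control for full effect; nearly all actives have a fitted effect of over 50% in size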
VDR inh – Inhibitors of the vitamin D receptor (VDR): qHTS; 400,000 tested, 0.93% active; AID 504847, 2011; VDR-SRC2-3 peptide fluorescence polarization, 2 h; Vitamin D3 receptor (Homo sapiens), P11473; Potency, µM, for the others: max response, negative = inhibition, hits mostly inhibitors; note: % is set by controls: 0 for no effect and ±100 for the full control effect
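Reagent solutions, kept cold and dark, are dispensed first; compounds are then pinned in at 23 nl, plates briefly spun, and incubated 2 h at ambient temperature. Inhibition of VDR–SRC2-3 peptide binding is read by fluorescence polarization.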
EPAC1 agonist – qHTS for Agonist of cAMP-regulated guanine nucleotide exchange factor 3 (EPAC1): primary screen | Rap guanine nucleotide exchange factor 3 (Homo sapiens), O95398 | 360,000 tested, 0.073% active | Potency, µM (top dose mostly 154 µM), without a hit: at the highest dose activation, hits mostly activators | EPAC1 agonist qHTS, biochemical assay; response scale: 100% = response to 6.5 mM cAMP; note: nearly all actives have a fitted effect of over 60% in size
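Multi-concentration qHTS readout: loss of Rap1B-bound BODIPY-GDP fluorescence driven by 100 nM EPAC1 with excess GDP (50 uM), monitored kinetically at room temperature; agonist response expressed relative to 6.5 mM cAMP.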
EPAC2 antagonist – qHTS for Antagonist of cAMP-regulated guanine nucleotide exchange factor 2 (EPAC2): primary screen. Rap guanine nucleotide exchange factor 4 (Homo sapiens), Q8WZA2. EPAC2 GEF exchange of Rap1B-BODIPY-GDP, fluorescence. Potency, µM (titrated, usually from 114 µM), inactives show top-dose activity, negative = inhibition, hits mostly inhibitors. 360,000 tested, 0.18% active. AID 720708, 2013; note: % is set by controls: 0 for no effect and ±100 for the full control effect; nearly all actives have a fitted effect of over 45% in size
EPAC2 ag – qHTS for Agonist of cAMP-regulated guanine nucleotide exchange factor 4 (EPAC2): primary screen; Rap guanine nucleotide exchange factor 4 (Homo sapiens), Q8WZA2; EPAC2 activation, biochemical qHTS; response scale: 100% = 6.5 mM cAMP response; Potency, µM (doses to about 154 µM), inactives show at the top dose activation, hits mostly activators; 360,000 tested, 0.079% active; AID 720711, 2013; note: nearly all actives have a fitted effect of over 50% in size
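Fluorescence exchange assay: 100 nM EPAC2 with 250 nM RAP1B-BODIPY-GDP and 50 uM GDP; compounds tested as a concentration-titration series (qHTS). Loss of Rap1-bound BODIPY-GDP fluorescence read at 480/540 nm; data normalized to 6.5 mM cAMP.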
* = called active by the depositor. This is a sample that favours compounds with a hit; in the whole collection about 1.2% have one here. Calls come from the whole dose curve; as a rule, active = well fitted curve in the direction sought with a large enough effect; inconclusive = small, poorly fitted or top-dose-only effect, or another doubt; inactive = no such curve, though single readings can be large; an effect the other way counts as inactive or inconclusive. Potency is the fitted concentration of half-maximal effect.

For Cc1ccc(C(=O)c2cc([N+](=O)[O-])ccc2N2CC(C)OC(C)C2)cc1 (stereo unspecified) the results were USP1 inh -24%, EPAC1 antag -21%, VDR inh 89µM*, EPAC1 agonist -5%, EPAC2 antagonist inconclusive and EPAC2 ag 2%.
O=C(CSc1ncccn1)Nc1ccc2c(c1)OCO2 was read as USP1 inh inconclusive, EPAC1 antag 19%, VDR inh 11%, EPAC1 agonist 3%, EPAC2 antagonist 18% and EPAC2 ag 3%.
Screening Cn1c(CS/C(N)=N/N=C/c2ccccc2)c(Br)c(=O)n1-c1ccccc1 returned USP1 inh -1%, EPAC1 antag 1%, VDR inh 50µM*, EPAC1 agonist 3%, EPAC2 antagonist 5% and EPAC2 ag 15%.
Screening COc1ccc(NC(=O)Cn2cc(S(=O)(=O)c3ccccc3)c(=O)c3cc(C)ccc32)cc1Cl returned USP1 inh -18% and VDR inh -8%.
`NC(=S)NN=C1c2ccccc2-c2c(F)c(F)c(F)c(F)c21` gave USP1 inh -23%, EPAC1 antag -14%, VDR inh 79µM*, EPAC1 agonist -7%, EPAC2 antagonist 17% and EPAC2 ag 8%.
Screening COc1ccc(-c2cn3c(n2)sc2cc(C(=O)NCCC4=CCCCC4)ccc23)cc1 returned USP1 inh -10% and VDR inh 13%.
Screening Cc1cc(O)cc(C)c1NS(=O)(=O)c1ccc2ccccc2c1 returned USP1 inh 2%, EPAC1 antag -5%, VDR inh -6%, EPAC1 agonist 4%, EPAC2 antagonist 11µM* and EPAC2 ag 13%.
Screening O=C(O)C1Cc2c([nH]c3ccccc23)C(c2coc3ccccc3c2=O)N1 (stereo unspecified) returned VDR inh -28%.
For COc1ccc(S(=O)(=O)N2CCC3(CC2)OCCN3S(=O)(=O)c2ccc(OC)cc2)cc1 the results were USP1 inh -3%, EPAC1 antag 2%, VDR inh -15%, EPAC1 agonist -7%, EPAC2 antagonist -2% and EPAC2 ag 12%.
Screening CCCn1c(=O)c(C(=O)OCC)c(O)c2cc(Br)ccc21 returned USP1 inh -10%, EPAC1 antag -11%, VDR inh -13%, EPAC1 agonist -14%, EPAC2 antagonist 4% and EPAC2 ag -3%.
C#CCOCCOCCOCCNc1nc(N2CCN(C(=O)CCCCCCCCCCNC(=O)[C@H](CO)n3cc(CCCSC)nn3)CC2)nc(N2CCN(C(=O)CCCCCCCCCCNC(=O)[C@H](CCCCN)n3cc(CCO)nn3)CC2)n1 was read as USP1 inh -20%, EPAC1 antag -24%, VDR inh 22%, EPAC1 agonist -8%, EPAC2 antagonist inconclusive and EPAC2 ag inconclusive.
Screening O=C1C=CC(=O)N1CCCCCCN1C(=O)C=CC1=O returned USP1 inh -9%, EPAC1 antag -3%, VDR inh 3.2µM*, EPAC1 agonist 0%, EPAC2 antagonist 18% and EPAC2 ag 4%.
Screening O=C(CCCc1ccccc1)Nc1ccc(Br)cc1F returned USP1 inh -2%, EPAC1 antag -6%, VDR inh 22µM*, EPAC1 agonist -7%, EPAC2 antagonist -2% and EPAC2 ag 8%.
Screening O=S(=O)(O)c1ccc(N=Nc2ccccc2)cc1 returned USP1 inh -15%, EPAC1 antag -20%, VDR inh 9%, EPAC1 agonist 0%, EPAC2 antagonist -9% and EPAC2 ag 2%.
For Cc1nn(C)c(C)c1N1C(=O)c2cccc3c(N)ccc(c23)C1=O the results were USP1 inh 25µM*, EPAC1 antag 94%, VDR inh -5%, EPAC1 agonist 100µM*, EPAC2 antagonist 374% and EPAC2 ag 100µM*.
